Biological target: T1, UCHL3 (UniProt P15374)
T1 sequence (whole entry): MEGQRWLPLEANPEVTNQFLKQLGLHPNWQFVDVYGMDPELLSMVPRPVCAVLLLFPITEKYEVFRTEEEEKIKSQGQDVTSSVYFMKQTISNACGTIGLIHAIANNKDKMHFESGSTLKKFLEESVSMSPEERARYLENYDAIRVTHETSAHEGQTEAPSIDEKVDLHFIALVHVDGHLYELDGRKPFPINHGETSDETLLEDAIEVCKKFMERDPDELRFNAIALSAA
Assay: log2 ratio of Biotin-Ahx-Ub-VS probe labelling (fragment/DMSO); higher = less target engagement (more negative = stronger competition), active = hit call of the paper (q ≤ 0.05, log2 ratio ≤ -1)
Settings: compound concentration: 200 uM; treatment time: 3 h
In short: (§1)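 Labelling with Biotin-Ahx-Ub-VS (0.5 µM final, 1 h) followed a 3 h triplicate treatment of HEK293T lysate (495 µg per sample, Tris/CHAPS/IGEPAL buffer with protease inhibitors) with fragment at 200 µM or vehicle. Labelled DUBs were NeutrAvidin-enriched, digested with LysC and trypsin, and run by diaPASEF LC-MS/MS. The values, average log2 fragment/vehicle ratios by unpaired t-test, come from global-median-normalised Spectronaut label-free quantities. Proteins with ≥2 unique peptides were used.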

log2 ratio of Biotin-Ahx-Ub-VS probe labelling, active:
COc1ccccc1C(C)NC(=O)CCl (centres undefined) -1.18

log2 ratio of Biotin-Ahx-Ub-VS probe labelling, inactive:
N#Cc1ccc(CNC(=O)CCl)cc1 0.183
Cc1nc(CN2CCCN(C(=O)CCl)CC2)no1.Cl 0.331
Cc1ccc(C)c(NC(=O)CCl)c1 -0.416
Cc1cc(CC(C)NC(=O)CCl)n[nH]1 (centres undefined) -0.222
O=C(CCl)N1CCCN(C(=O)c2ccc(Cl)cc2)CC1 0.267
Cl.O=C(CCl)NCCN1CCc2ccccc21 -0.556
CC1(NC(=O)CCl)CCS(=O)(=O)C1 (centres undefined) -0.392
N#Cc1ccc(Cl)cc1NC(=O)CCl 0.385
O=C(CCl)N1CCCC1c1ccsc1 (centres undefined) -0.121
O=C(CCl)NCc1ccc(N2CCOCC2)nc1 0.0731
O=C(CCl)NCc1cccc(F)c1 0.227
COc1ccc(Cl)cc1NC(=O)CCl -0.0348
O=C(CCl)N1CCC(c2nc3ccccc3o2)CC1 0.054

Biological target: T2, UCHL5 (UniProt Q9Y5K5)
T2 sequence (whole entry): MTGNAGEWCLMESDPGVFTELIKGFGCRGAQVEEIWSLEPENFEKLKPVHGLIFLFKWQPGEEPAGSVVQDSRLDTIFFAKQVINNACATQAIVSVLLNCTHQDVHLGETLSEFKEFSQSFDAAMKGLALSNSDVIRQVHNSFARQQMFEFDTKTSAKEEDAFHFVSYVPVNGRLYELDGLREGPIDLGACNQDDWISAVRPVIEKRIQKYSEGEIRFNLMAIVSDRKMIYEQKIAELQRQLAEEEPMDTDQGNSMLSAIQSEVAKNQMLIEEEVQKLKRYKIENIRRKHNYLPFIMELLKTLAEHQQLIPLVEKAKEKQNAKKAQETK
Assay: as above
Settings: compound concentration: 200 uM; treatment time: 3 h
In short: as §1

log2 ratio of Biotin-Ahx-Ub-VS probe labelling, active:
Cl.O=C(CCl)N1CCn2ncc(O)c2C1 -1.12
Cl.O=C(CCl)NCCN1CCc2ccccc21 -1.03

log2 ratio of Biotin-Ahx-Ub-VS probe labelling, inactive:
Cl.O=C(CCl)N1CCC(n2nc3ccccc3n2)CC1 -0.457
Cc1cccc(C)c1NC(=O)CCl -0.309
CCN(C(=O)CCl)C1CCS(=O)(=O)C1 (centres undefined) -0.0522
Cl.O=C(CCl)N[C@H]1C[C@@H](n2cccn2)C1 -0.14
Cc1ccc2nnc(CNC(=O)CCl)n2c1 -0.0479
O=C(CCl)Nc1ccc(N2CCCC2=O)cc1 -0.098
Cl.O=C(CCl)NCc1ccnc(Oc2ccccc2F)c1 -0.282
O=C(CCl)N1CCC(S(=O)(=O)c2ccc(F)cc2)CC1 -0.128
Cc1cccc(NC(=O)CCl)c1C -0.0693
CCN(C(=O)CCl)C1CCCCC1 0.0144
O=C(CCl)NC1(c2ccc3c(c2)OCCO3)CCCC1 -0.537
O=C(CCl)N1CCN(C(=O)Nc2ccccc2)CC1 0.033
O=C(CCl)NC(Cn1ccccc1=O)c1ccccc1 (centres undefined) -0.175
CC1CCc2onc(CNC(=O)CCl)c2C1 (centres undefined) -0.175
O=C(CCl)N1CCCCCC1c1ncon1 (centres undefined) -0.229
Cc1cccc(N(CCC#N)C(=O)CCl)c1C -0.0436
O=C(CCl)Nc1ccccc1C(F)(F)F -0.341
Cc1ccccc1OCC(=O)N1CCN(C(=O)CCl)CC1 -0.137
CN(C)C(=O)c1ccc(CNC(=O)CCl)cc1 -0.118
Cl.Cn1cnc2cc(CNC(=O)CCl)ccc21 0.000192
N#Cc1ccc(CNC(=O)CCl)cc1 -0.131
Cc1nc(CN2CCCN(C(=O)CCl)CC2)no1.Cl -0.00418
Cc1ccc(C)c(NC(=O)CCl)c1 -0.568
Cc1cc(CC(C)NC(=O)CCl)n[nH]1 (centres undefined) -0.292
O=C(CCl)N1CCCN(C(=O)c2ccc(Cl)cc2)CC1 -0.389
CC1(NC(=O)CCl)CCS(=O)(=O)C1 (centres undefined) -0.974
N#Cc1ccc(Cl)cc1NC(=O)CCl 0.0193
O=C(CCl)N1CCCC1c1ccsc1 (centres undefined) -0.228
O=C(CCl)NCc1ccc(N2CCOCC2)nc1 -0.235
O=C(CCl)NCc1cccc(F)c1 -0.0221
COc1ccccc1C(C)NC(=O)CCl (centres undefined) -0.318
COc1ccc(Cl)cc1NC(=O)CCl -0.501
O=C(CCl)N1CCC(c2nc3ccccc3o2)CC1 -0.349

Source: the supplement of paper PMC11732987, “Enantioselective OTUD7B fragment discovery through chemoproteomics screening and high-throughput optimisation” (Communications Chemistry, 2025)
